Values joined by “and” are separate entries in the source; they are usually repeats but may differ in a detail not shown here. Equal values may be shown once. Results filed as inconclusive are left out. Some structures have more than one record in an assay (separate samples or runs), and their calls can disagree. Active and inactive are the calls of the source. Unless noted, calls follow the shape of the dose curve; as a rule, active = well fitted curve in the direction sought with a large enough effect; inconclusive = small, poorly fitted or top-dose-only effect, or another doubt; inactive = no such curve, though single readings can be large; an effect the other way counts as inactive or inconclusive.

Experiment [1] can be described thus: P-glycoprotein substrates identified in KB-8-5-11 adenocarcinoma cell line, qHTS therapeutic library screen (AID 1346987). Also: nearly all actives have a fitted effect of over 65% in size. Also: potency is read from the fitted curve at half-maximal effect. In short, it runs like this:
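Steps: plate 500 KB-8-5-11 cells/well in DMEM + 10% FCS (colchicine removed); pin compounds in dose-response; incubate 72 h, 37 degree C, 5% CO2; add CellTiter-Glo, 5 min; read luminescence.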
On the technique in general: In qHTS, concentration-response curves come from the screen itself.

Experiment [2] is described as follows: Natriuretic polypeptide receptor (hNpr1) antagonism - Pilot counterscreen GloSensor control cell line (AID 1347045; calls by dose curve). In short, it runs like this:
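Luminescence was read before and 20 min after adding 50 uM SNP, which stimulates soluble guanylyl cyclase. The HEK293 cells expressing the GloSensor cGMP sensor had been preloaded with 2% reagent for 2 h and treated with compound.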
A general note: A counterscreen serves to expose hits that act by an unwanted route or on another target.

In experiment [3] the target is Atrial natriuretic peptide receptor 1 (Homo sapiens) (UniProt P16066). Description: Natriuretic polypeptide receptor (hNpr1) antagonism - Pilot screen (AID 1347049; calls by dose curve;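 also: agonist-evoked cGMP luminescence read 20 min after hNppA addition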). In short, it runs like this:
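HEK293 cells co-expressing hNpr1 and the GloSensor pGS-40F cGMP luciferase sensor were preloaded with 2% GloSensor reagent for 2 h. Compounds were added for 30 min at room temperature, then cells were stimulated with 0.1 nM hNppA for 20 min before luminescence readout.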

The target of experiment [4] is Atrial natriuretic peptide receptor 2 (Homo sapiens) (UniProt P20594). Description: Natriuretic polypeptide receptor (hNpr2) antagonism - Pilot subtype selectivity assay (AID 1347050; calls by dose curve). In short, it runs like this:
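cGMP-sensor HEK293/hNpr2 cells; 2% GloSensor reagent 2 h RT; compounds 30 min; baseline luminescence read; 1 nM hNppC agonist 20 min RT; final luminescence read by CCD camera. Antagonism = reduced post-agonist signal.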

The nature of experiment [5]: NS1 protein of Zika virus - qHTS assay to identify small molecule inhibitors in human HEK 293 cells (AID 1347053). Also: nearly all actives have a fitted effect of over 55% in size. Also: potency is read from the fitted curve at half-maximal effect. In short, it runs like this:
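Inhibition of NS1 expression was scored in HEK 293 cells given compound 1 h ahead of MR766 virus (MOI = 0.5). Following 24 h at 37 C, two anti-NS1 antibodies generated a TR-FRET signal, scaled between uninfected and infected controls.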

The target in experiment [6] is T1, Tyrosine-protein phosphatase non-receptor type substrate 1 (Homo sapiens) + Leukocyte surface antigen CD47 (Homo sapiens) (UniProt P78324+Q08722). Description: CD47-SIRPalpha protein protein interaction - LANCE assay qHTS validation (AID 1347057; active = well fitted curve in the direction sought with a large enough effect in the signal ratio, with a control signal flat, not every such curve was filed as active; the % refers to the signal ratio). In short, it runs like this:
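First, His-tagged CD47 and Eu-labelled anti-His antibody met the compound for 30 min; next, site-specifically biotinylated SIRPalpha was added for 30 min; finally streptavidin-APC was added before reading the TR-FRET ratio.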
(In general: TR-FRET usually uses a lanthanide donor and a delayed reading to cut background.)

Experiment [7] deals with T1, Tyrosine-protein phosphatase non-receptor type substrate 1 (Homo sapiens) + Leukocyte surface antigen CD47 (Homo sapiens). Description: CD47-SIRPalpha protein protein interaction - HTRF assay qHTS validation (AID 1347058; active = well fitted curve in the direction sought with a large enough effect in the signal ratio, not every such curve was filed as active; the % refers to the signal ratio). In short, it runs like this: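 TR-FRET read (Ch1/Ch2 ratio) of soluble extracellular CD47 and Avi-biotinylated SIRPalpha domains in PBS pH 7.4 with 0.05% IGEPAL; 7-point compound titration. Sequential 30 min room-temperature steps; non-biotinylated SIRPalpha as control inhibitor.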

For experiment [8] the target is unchanged. Description: CD47-SIRPalpha protein protein interaction - Alpha assay qHTS validation (AID 1347059).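 Also: bead proximity luminescence from CD47 binding SIRPalpha after compound preincubation with SIRPalpha.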 Also: potency is read from the fitted curve at half-maximal effect. In short, it runs like this: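 Soluble extracellular domains: Avi-tag biotinylated SIRPalpha (25 nM) preincubated 30 min RT with compound, then 6His-CD47 (12.5 nM) 30 min; Ni-NTA acceptor and streptavidin donor beads (10 ug/mL) 30 min, AlphaScreen read. PBS pH 7.4, 0.05% IGEPAL.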

Experiment [9] has as its target Parathyroid hormone/parathyroid hormone-related peptide receptor (Homo sapiens) (UniProt Q03431). Description: qHTS for PTHR1 Agonists: Optimization Screen against the NCGC LOPAC library (AID 1347079).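 Also: GloSensor cAMP luminescence in HEK-293 GP2 cells expressing human PTHR1 with IBMX.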 In short, it runs like this: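 Agonist readout: GloSensor cAMP luminescence, read after 15 min at room temperature. HEK-293-derived GP2 line carries PTHR1; compounds tested as a titration for 1 hr at 37C in presence of IBMX. M-PTH (1-15) served as control.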

A short description of experiment [10]: qHTS of pediatric cancer cell lines to identify multiple opportunities for drug repurposing: Primary screen for TC32 cells (AID 1347089). Also: nearly all actives have a fitted effect of over 60% in size. In short, it runs like this:
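A viability screen of TC32 cells was run over 48 h, with primary MIPE doses spanning 0.78 nM–46 µM and NPC doses 0.59 nM–46 µM. ATP luminescence (CellTiter-Glo) served as the read-out.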

The mark [11] stands for this setting: outcome: dose series up to 44.5 µM unless noted.

Chain of Atrial natriuretic peptide receptor 1 (Homo sapiens) (P16066 whole entry, looked up): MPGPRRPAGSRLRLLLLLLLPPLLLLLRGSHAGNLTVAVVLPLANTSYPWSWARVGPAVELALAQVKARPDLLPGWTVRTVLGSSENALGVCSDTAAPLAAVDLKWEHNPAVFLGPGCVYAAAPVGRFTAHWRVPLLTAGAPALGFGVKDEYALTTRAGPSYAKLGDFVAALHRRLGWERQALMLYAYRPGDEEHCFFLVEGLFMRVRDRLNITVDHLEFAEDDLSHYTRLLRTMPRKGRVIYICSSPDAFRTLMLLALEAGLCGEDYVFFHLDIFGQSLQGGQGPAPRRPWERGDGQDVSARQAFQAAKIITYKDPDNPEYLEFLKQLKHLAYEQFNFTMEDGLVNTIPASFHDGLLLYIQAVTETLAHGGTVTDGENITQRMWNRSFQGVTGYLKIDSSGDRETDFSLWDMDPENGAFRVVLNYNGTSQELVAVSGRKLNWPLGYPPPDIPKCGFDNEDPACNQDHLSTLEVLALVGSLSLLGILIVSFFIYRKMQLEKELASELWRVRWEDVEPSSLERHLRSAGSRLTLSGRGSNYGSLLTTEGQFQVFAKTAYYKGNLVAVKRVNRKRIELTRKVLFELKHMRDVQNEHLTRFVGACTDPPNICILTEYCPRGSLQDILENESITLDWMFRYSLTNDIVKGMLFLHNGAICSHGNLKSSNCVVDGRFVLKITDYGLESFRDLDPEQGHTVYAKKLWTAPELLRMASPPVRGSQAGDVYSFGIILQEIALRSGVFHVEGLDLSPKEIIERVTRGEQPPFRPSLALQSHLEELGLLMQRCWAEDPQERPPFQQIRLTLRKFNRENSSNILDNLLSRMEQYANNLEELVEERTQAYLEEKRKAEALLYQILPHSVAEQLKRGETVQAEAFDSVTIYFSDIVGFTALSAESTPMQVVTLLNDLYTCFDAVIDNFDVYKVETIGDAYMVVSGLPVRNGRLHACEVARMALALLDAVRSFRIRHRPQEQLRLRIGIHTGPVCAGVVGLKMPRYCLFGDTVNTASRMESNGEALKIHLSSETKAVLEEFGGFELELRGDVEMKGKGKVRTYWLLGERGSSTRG
T1 sequence (P78324 whole entry, looked up): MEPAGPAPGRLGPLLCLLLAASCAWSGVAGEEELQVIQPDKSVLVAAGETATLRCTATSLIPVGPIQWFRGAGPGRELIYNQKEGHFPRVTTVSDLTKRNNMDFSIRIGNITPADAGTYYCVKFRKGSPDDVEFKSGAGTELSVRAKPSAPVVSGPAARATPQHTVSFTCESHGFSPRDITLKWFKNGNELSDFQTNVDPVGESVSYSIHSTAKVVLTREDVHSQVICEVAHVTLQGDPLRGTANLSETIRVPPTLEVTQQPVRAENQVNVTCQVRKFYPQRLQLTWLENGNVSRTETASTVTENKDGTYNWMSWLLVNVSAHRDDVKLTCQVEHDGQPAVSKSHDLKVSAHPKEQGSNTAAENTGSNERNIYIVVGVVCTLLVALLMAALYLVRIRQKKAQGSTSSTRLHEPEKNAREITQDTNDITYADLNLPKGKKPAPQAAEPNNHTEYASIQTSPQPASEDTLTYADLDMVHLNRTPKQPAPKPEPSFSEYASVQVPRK
T1 sequence (Q08722 whole entry, looked up): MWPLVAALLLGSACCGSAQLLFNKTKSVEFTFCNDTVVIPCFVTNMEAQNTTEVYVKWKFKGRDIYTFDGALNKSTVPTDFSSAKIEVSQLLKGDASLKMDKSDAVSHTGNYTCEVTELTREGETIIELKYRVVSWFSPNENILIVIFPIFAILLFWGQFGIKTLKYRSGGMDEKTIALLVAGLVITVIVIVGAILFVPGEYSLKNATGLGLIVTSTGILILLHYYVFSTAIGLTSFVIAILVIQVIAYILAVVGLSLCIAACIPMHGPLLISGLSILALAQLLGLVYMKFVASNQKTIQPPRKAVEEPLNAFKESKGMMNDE
Chain of Parathyroid hormone/parathyroid hormone-related peptide receptor (Homo sapiens) (Q03431 whole entry, looked up): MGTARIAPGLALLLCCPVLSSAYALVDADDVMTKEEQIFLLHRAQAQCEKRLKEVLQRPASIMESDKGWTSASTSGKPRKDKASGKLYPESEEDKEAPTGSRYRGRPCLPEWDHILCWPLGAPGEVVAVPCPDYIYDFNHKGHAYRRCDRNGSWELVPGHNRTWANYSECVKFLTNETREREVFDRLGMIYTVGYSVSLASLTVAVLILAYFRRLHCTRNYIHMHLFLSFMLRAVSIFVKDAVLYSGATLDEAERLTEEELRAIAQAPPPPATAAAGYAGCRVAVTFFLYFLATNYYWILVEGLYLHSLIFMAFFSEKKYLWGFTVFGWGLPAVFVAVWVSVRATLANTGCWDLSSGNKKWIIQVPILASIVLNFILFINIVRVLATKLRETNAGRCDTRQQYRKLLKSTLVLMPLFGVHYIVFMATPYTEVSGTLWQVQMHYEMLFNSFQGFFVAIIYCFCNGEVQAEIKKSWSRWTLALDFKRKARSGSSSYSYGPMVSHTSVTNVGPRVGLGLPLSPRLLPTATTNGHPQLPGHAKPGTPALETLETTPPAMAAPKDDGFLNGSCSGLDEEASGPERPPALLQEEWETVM
Chain of Atrial natriuretic peptide receptor 2 (Homo sapiens) (P20594 whole entry, looked up): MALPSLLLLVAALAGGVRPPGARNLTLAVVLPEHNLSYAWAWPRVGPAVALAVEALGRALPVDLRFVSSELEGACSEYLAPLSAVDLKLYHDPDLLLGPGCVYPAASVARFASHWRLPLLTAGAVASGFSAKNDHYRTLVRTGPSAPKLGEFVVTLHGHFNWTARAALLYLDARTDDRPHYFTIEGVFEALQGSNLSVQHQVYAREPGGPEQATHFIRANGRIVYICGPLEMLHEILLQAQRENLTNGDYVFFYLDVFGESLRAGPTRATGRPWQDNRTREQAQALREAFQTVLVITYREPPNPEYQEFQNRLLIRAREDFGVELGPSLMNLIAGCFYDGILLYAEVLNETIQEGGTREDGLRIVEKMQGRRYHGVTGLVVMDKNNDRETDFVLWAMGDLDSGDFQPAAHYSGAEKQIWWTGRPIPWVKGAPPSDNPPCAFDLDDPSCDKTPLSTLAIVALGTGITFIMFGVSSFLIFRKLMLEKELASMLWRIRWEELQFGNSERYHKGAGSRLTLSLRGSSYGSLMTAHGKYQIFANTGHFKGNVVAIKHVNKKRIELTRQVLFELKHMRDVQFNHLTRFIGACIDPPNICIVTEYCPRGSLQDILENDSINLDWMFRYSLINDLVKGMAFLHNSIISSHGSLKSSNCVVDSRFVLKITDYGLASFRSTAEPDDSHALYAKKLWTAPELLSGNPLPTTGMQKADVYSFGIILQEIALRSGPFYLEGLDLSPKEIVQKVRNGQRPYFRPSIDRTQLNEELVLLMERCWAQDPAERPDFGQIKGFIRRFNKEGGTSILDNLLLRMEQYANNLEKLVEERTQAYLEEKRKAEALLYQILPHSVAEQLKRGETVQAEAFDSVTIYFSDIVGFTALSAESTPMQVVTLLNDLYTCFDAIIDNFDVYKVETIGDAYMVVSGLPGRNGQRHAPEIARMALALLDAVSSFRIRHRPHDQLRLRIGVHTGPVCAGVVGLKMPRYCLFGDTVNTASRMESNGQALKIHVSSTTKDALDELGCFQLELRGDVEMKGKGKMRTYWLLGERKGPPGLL

For `O=C(C1CCCCC1)N1CC(=O)N2CCc3ccccc3C2C1` (centres undefined), the Potency entry in experiment [1] (setting [11]), in [2], in [3], in [4], in experiment [5] and in experiment [8] was “inactive” each time. Moreover, the Potency entry in experiment [9] and in experiment [10] was “inactive” throughout. The outcome in experiment [6] and in experiment [7] was inactive.

`Cn1cnc2c1c(=O)[nH]c(=O)n2C`: the Potency entry in experiment [1] (setting [11]) was “inactive and 16.6 µM (active)”. Also, the Potency result in [2], in experiment [3], in [4], in experiment [5], in experiment [8] and in [9] was “inactive” in each case. Further, the Potency entry in [10] is “inactive”. For the same molecule, the result in [6] and in [7] was inactive.

As to `CC(C)(Oc1ccc(C2CC2(Cl)Cl)cc1)C(=O)O` (centres undefined), the Potency entry in experiment [1] (setting [11]), in [2], in experiment [3], in experiment [4], in [5] and in experiment [8] was “inactive” each time. The Potency entry in experiment [9] and in experiment [10] was “inactive” in each case. Also, the result in [6] and in experiment [7] was inactive.

For `C[C@](N)(Cc1ccc(O)c(O)c1)C(=O)O`, the Potency entry in experiment [1] (setting [11]), in experiment [2], in [3], in experiment [4], in [5] and in experiment [8] was “inactive” throughout. In addition, the Potency result in experiment [9] and in experiment [10] was “inactive” throughout. For the same molecule, the result in experiment [6] and in experiment [7] was inactive.

For the molecule `NC(=O)OCC(COC(N)=O)c1ccccc1`, the Potency entry in experiment [1] (setting [11]), in [2], in [3], in experiment [4], in experiment [5] and in experiment [8] was “inactive” each time. In addition, the Potency result in [9] and in experiment [10] was “inactive” throughout. In addition, the outcome in [6] and in [7] was inactive.

On to `Cc1cn([C@H]2C=C[C@@H](CO)O2)c(=O)[nH]c1=O`, for which the Potency entry in [1] (setting [11]), in [2], in [3], in [4], in [5] and in experiment [8] was “inactive” each time. For the same molecule, the Potency result in [9] and in experiment [10] was “inactive” in each case. Also, the outcome in experiment [6] and in experiment [7] was inactive.

`O=c1c(O)c(-c2ccc(O)c(O)c2)oc2cc(O)cc(O)c12`: the Potency result in experiment [1] (setting [11]), in experiment [2], in [3], in [4], in [5] and in experiment [9] was “inactive” each time. Besides, the Potency result in experiment [10] is “inactive”.

With `CCC1(c2ccccc2)C(=O)NCNC1=O`, the Potency result in experiment [1] (setting [11]), in experiment [2], in [3], in experiment [4], in experiment [5] and in experiment [8] was “inactive” throughout. Besides, the Potency entry in experiment [9] and in [10] was “inactive” throughout. The result in experiment [6] and in experiment [7] was inactive.

`CNCCCC12CCC(c3ccccc31)c1ccccc12`: the Potency in experiment [1] (setting [11]) and in experiment [5] was 20.9 µM (active) in each case. The Potency entry in experiment [2], in [3], in experiment [4], in experiment [8], in experiment [9] and in [10] was “inactive” in each case. The outcome in [6] and in [7] was inactive.

For `CN(C)C(=N)N=C(N)N`, the result in experiment [1] (KB-8-5-11 (P-gp overexpressing) viability, CellTiter-Glo, 72 h, at 44.5 µM (top of the series)) was inactive. Further, the outcome in experiment [1] (setting [11]) was “inactive [setting not given]”. Besides, the Potency result in experiment [5] and in experiment [10] was “inactive” throughout.

As for `COc1ccc(C2CNC(=O)C2)cc1OC1CCCC1` (centres undefined), the Potency result in experiment [1] (setting [11]), in experiment [2], in experiment [3], in experiment [4], in [5] and in [8] was “inactive” throughout. Further, the Potency entry in experiment [9] and in experiment [10] was “inactive” throughout. For the same molecule, the result in experiment [6] and in experiment [7] was inactive.

`CCC1(C)CC(=O)NC1=O` (centres undefined): the Potency result in experiment [1] (setting [11]), in [2], in [3], in [4], in [5] and in experiment [8] was “inactive” each time. The Potency entry in experiment [9] and in [10] was “inactive” throughout. The result in experiment [6] and in [7] was inactive.

Take `NCCS(=O)(=O)O`: the Potency result in [1] (setting [11]), in experiment [2], in experiment [3], in experiment [4], in experiment [5] and in [8] was “inactive” in each case. For the same molecule, the Potency entry in experiment [9] and in experiment [10] was “inactive” in each case. The outcome in experiment [6] and in [7] was inactive.

With `NC(CO)C(=O)NNCc1ccc(O)c(O)c1O` (centres undefined), the Potency result in experiment [1] (setting [11]), in experiment [2], in [3], in [4], in [5] and in [9] was “inactive” each time. Besides, the Potency result in experiment [10] was “inactive”. The Potency in experiment [8] was 13.1 µM (active).

Turning to `Nc1ccn([C@H]2CC[C@@H](CO)O2)c(=O)n1`, the Potency result in experiment [1] (setting [11]), in experiment [2], in [3], in [4], in [5] and in experiment [8] was “inactive” each time. Also, the Potency result in [9] and in experiment [10] was “inactive” each time. Moreover, the outcome in experiment [6] and in experiment [7] was inactive.

Take `Cc1ccccc1N1C(=O)c2cc(S(N)(=O)=O)c(Cl)cc2NC1C` (centres undefined): the Potency result in experiment [1] (setting [11]), in experiment [2], in [3], in experiment [4], in experiment [5] and in [9] was “inactive” in each case. Also, the Potency result in [10] is “inactive”.

Regarding `CCOC(=O)C(C)(C)Oc1ccc(Cl)cc1`, the Potency result in experiment [1] (setting [11]), in experiment [2], in experiment [3], in [4], in experiment [5] and in experiment [8] was “inactive” throughout. The Potency entry in experiment [9] and in experiment [10] was “inactive” in each case. The outcome in experiment [6] and in [7] was inactive.

As to `C[C@H]1c2cccc(O)c2C(O)=C2C(=O)[C@]3(O)C(O)=C(C(N)=O)C(=O)[C@@H](N(C)C)[C@@H]3[C@@H](O)[C@@H]21`, the Potency result in experiment [1] (setting [11]), in experiment [2], in [3], in experiment [4], in [5] and in experiment [9] was “inactive” each time. For the same molecule, the Potency result in [10] is “inactive”. Further, the outcome in experiment [6] and in experiment [7] was inactive.

For `CN(C)c1nc(N(C)C)nc(N(C)C)n1`, the Potency entry in [1] (setting [11]), in [2], in experiment [3], in [4], in experiment [5] and in [8] was “inactive” each time. Besides, the Potency entry in [9] and in experiment [10] was “inactive” throughout. Besides, the result in experiment [6] and in experiment [7] was inactive.

On to `COc1nc(C)nc(Cl)c1NC1=NCCN1`, for which the Potency entry in experiment [1] (setting [11]), in [2], in experiment [3], in experiment [4], in [5] and in experiment [8] was “inactive” throughout. Further, the Potency result in [9] and in [10] was “inactive” in each case. Besides, the result in experiment [6] and in experiment [7] was inactive.

In the case of `Cn1c(=O)c2[nH]cnc2n(C)c1=O`, the Potency result in experiment [1] (setting [11]), in experiment [2], in experiment [3], in experiment [4], in experiment [5] and in experiment [8] was “inactive” each time. For the same molecule, the Potency entry in experiment [9] and in experiment [10] was “inactive” throughout. The result in experiment [6] was inactive.

`CCN1CCCC1CNC(=O)c1cc(S(=O)(=O)CC)c(N)cc1OC` (centres undefined): the Potency entry in experiment [1] (setting [11]), in experiment [2], in [3], in experiment [4], in experiment [5] and in experiment [8] was “inactive” in each case. Also, the Potency result in experiment [9] and in experiment [10] was “inactive” throughout. Also, the outcome in [6] and in experiment [7] was inactive.

The values are drawn from PubChem BioAssay (NCATS).
